# Assay outcomes as filed in PubChem.
# This excerpt belongs to a sample that is enriched for hits.
# TTR transcr act: TTR transcription activation, primary screen. SH-SY5Y TTR promoter Gaussia luciferase, luminescence; 100% = recombinant luciferase protein wells. activation, % at 16.7 µM. actives 1.3% (n = 92,000). AID 1117267;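 active means activation above the mean of all tested compounds plus 3 SD, cut at about 9.5% in these data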;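 further: cells exposed to compounds for one day before reading; 0% = median of all test compound wells on the plate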
# TTR inh HuH7: decreases TTR transcription in HuH7 cells in activator counter-screen. shares compounds with TTR transcr act. HuH7 TTR promoter-Gaussia luciferase reporter, luminescence. inhibition, % at 16.7 µM. actives 4% (n = 1,100);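 active means average inhibition above the solvent-only control wells' mean plus 3 SD, cut at about 15% in these data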;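 further: 0% = cells with DMSO only and 100% = cells with inhibitor control FD; inhibitors lower well luminescence so higher value means more inhibition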
# TTR act confirm: confirmation of human transthyretin transcription activators. shares compounds with TTR transcr act. SHSY5Y TTR promoter Gaussia luciferase, luminescence; 100% = purified Lucia enzyme wells, no cells. activation, % at 16.7 µM. 1,100 tested, under 10 active. AID 1117280;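 active means mean activation above a set limit taken from the earlier primary screen, cut at about 11% in these data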;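 further: 0% = DMSO-treated cells and 100% = recombinant Lucia luciferase without cells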
# * = called active by the depositor.
SMILES,TTR transcr act,others
COCCCNP1(=O)OCC(C)([N+](=O)[O-])CO1 (stereo not given),-1,
Cc1cc(Cc2c(O)[nH]c(=S)[nH]c2=O)ccc1OC(C)C,1,
CCC1(CC)C(=O)NC(=O)N(c2ccccc2)C1=O,0,
CC(=O)C1CCC2C3CCC4CC(O)CCC4(C)C3C(=O)CC12C (stereo not given),12*,TTR inh HuH7=-7;TTR act confirm=-1
COC(=O)C1C(OC(=O)c2ccccc2)CC2CCC1[N+]2(C)C (stereo not given),0,
CCCCC(CC)COCCCN=Cc1c(O)[nH]c(=S)[nH]c1=O (stereo not given),-3,
Cc1nn(C)c(C)c1P(=S)(c1c(C)nn(C)c1C)N(C)C,9.9*,TTR inh HuH7=-4;TTR act confirm=-1
CN(C)c1ccc(/C=C2/C(=N\O)C3CCN2CC3)cc1,-1,
CC(C)NC1(c2ccccc2)CCCCC1,-1,
CCn1c(O)c(/C=N/NC(=O)c2ccccc2)c(=O)[nH]c1=S,8,
